Among the data in PubChem BioAssay (Tox21) are Potency values, retold here.

The nature of experiment [1]: qHTS assay to identify small molecule antagonists of the estrogen related receptor (ERR) signaling pathway - cell viability counter screen (AID 1224818). Further: potency means the concentration at half of the fitted maximal effect. Particulars: ERR reporter cell line viability counter screen; series mostly up to 46.1 µM. The essentials:
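Compounds dissolved in DMSO were applied to ERR cells seeded at 2,000 per well 6 h earlier. Cell viability followed 17.5 h later via 30-min CellTiter-Fluor fluorescence.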

A short description of experiment [2]: qHTS assay to identify small molecule antagonists of the estrogen related receptor (ERR) signaling pathway (AID 1224819; further: nearly all actives have a fitted effect of over 50% in size; further: potency means the concentration at half of the fitted maximal effect). Particulars: ERR reporter cell line, luciferase inhibition; series mostly up to 46.1 µM. The essentials: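 Compounds dissolved in DMSO were pin-transferred onto ERR cells that had been plated 6 h earlier, and cells were then incubated 18 h at 37 C; signal was luciferase luminescence via One-Glo.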
Background: qHTS replaces the single test concentration by a dilution series.

The nature of experiment [3]: qHTS assay to identify small molecule agonists of the estrogen related receptor (ERR) signaling pathway (AID 1224820). Further: potency means the concentration at half of the fitted maximal effect. As to conditions: ERR reporter cell line, luciferase agonist mode; series mostly up to 46.1 µM. The method in brief:
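Luminescence readout (One-Glo, 30 min RT) from NTP-supplied ERR cell line exposed to compounds for 18 h at 37 C. Cells seeded 2,000 per well and pre-incubated 6 h before pin-tool compound transfer.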

The nature of experiment [4]: qHTS assay to identify small molecule antagonists of the estrogen related receptor signaling pathway with the pleiotropic PPARgamma coactivator (PGC) cell viability counter screen (AID 1224822). Particulars: ERR/PGC reporter cell line viability counter screen; series mostly up to 46.1 µM. The method in brief: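 Counter screen for cell viability: PGC/ERR cells, 6 h pre-incubation after plating, 17.5 h compound exposure at 37 C, fluorescence from CellTiter-Fluor after 30 min.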

A short description of experiment [5]: qHTS assay to identify small molecule agonists of the estrogen related receptor signaling pathway with the pleiotropic PPARgamma coactivator (PGC) (AID 1224823). Further: potency means the concentration at half of the fitted maximal effect. As to conditions: ERR/PGC reporter cell line, luciferase agonist mode; series mostly up to 46.1 µM. The method in brief:
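Luminescence readout (One-Glo, 30 min RT) from PGC/ERR cell line treated 18 h at 37 C with pin-tool-delivered DMSO compound solutions; cells plated 6 h before dosing. Quantitative HTS format.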

For experiment [6], the system named is estrogen-related receptor alpha (ERRalpha) with PGC-1alpha coactivator, human. Nature of the experiment: qHTS assay to identify small molecule antagonists of the estrogen related receptor signaling pathway with the pleiotropic PPARgamma coactivator (PGC) (AID 1224821; calls by dose curve;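 further: lower luminescence signal means antagonism of PGC/ERR signalling; nearly all actives have a fitted effect of over 50% in size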). As to conditions: ERR/PGC reporter cell line, luciferase, antagonist mode; series mostly up to 46.1 µM. The essentials: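 PGC/ERR reporter cells; 6 h pre-incubation 37 C/5% CO2; pin-tool compound in DMSO, 18 h 37 C; One-Glo added, 30 min RT; luminescence read. qHTS antagonist mode.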

A short description of experiment [7]: qHTS assay to identify small molecule antagonists of the estrogen related receptor (ERR) signaling pathway from Tox21 library - cell viability counter screen (AID 1224834). Further: potency means the concentration at half of the fitted maximal effect; nearly all actives have a fitted effect of over 30% in size. Particulars: ERR reporter cells viability, CellTiter-Fluor, 17.5 h; series mostly up to 92.4 µM. The method in brief:
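Seeded ERR cells were rested 6 h at 37 C/5% CO2 before compounds, positive and negative controls or DMSO were added. Incubation continued for 17.5 h, and viability was then quantified by CellTiter-Fluor fluorescence.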

In experiment [8] the target is Luciferin 4-monooxygenase (Photinus pyralis) (UniProt P08659). In words: qHTS assay to identify small molecule inhibitors of firefly luciferase (AID 1224835). Further: potency means the concentration at half of the fitted maximal effect; nearly all actives have a fitted effect of over 25% in size. Particulars: purified P. pyralis luciferase, luminescence inhibition; series mostly up to 115 µM. The method in brief: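 Biochemical qHTS: compounds run as interplate titrations against purified firefly enzyme, with D-luciferin and ATP each at its KM concentration. Light output recorded by CCD imaging.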
Chain of Luciferin 4-monooxygenase (Photinus pyralis) (P08659 whole entry, looked up): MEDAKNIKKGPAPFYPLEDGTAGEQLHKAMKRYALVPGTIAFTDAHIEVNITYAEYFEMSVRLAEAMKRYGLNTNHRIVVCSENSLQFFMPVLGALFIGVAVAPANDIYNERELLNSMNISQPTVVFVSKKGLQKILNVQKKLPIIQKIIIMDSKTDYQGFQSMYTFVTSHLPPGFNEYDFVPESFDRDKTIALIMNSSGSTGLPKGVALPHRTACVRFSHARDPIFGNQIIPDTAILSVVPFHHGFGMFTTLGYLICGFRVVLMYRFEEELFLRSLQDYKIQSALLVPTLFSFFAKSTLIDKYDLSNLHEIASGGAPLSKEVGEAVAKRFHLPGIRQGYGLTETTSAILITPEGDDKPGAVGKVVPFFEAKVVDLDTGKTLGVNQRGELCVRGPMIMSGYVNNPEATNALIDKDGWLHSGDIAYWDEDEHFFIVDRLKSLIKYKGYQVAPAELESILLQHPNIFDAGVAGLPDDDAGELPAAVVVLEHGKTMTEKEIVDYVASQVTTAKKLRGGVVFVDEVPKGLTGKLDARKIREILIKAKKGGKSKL

Inconclusive results are not listed. The source made the active and inactive calls. Unless noted, the call rests on the fitted dose curve; in most records, active means well fitted curve in the direction sought with a large enough effect in the repeat runs; inconclusive means weak or mixed curves; inactive means no such curve, though single readings can be large; an effect the other way counts as inactive or inconclusive.

As to `C[C@H](O)C(=O)C1=Nc2c(nc(N)[nH]c2=O)NC1`, the Potency result in experiment [1], in experiment [2], in experiment [3], in experiment [4] and in experiment [5] was “inactive” throughout.
As to `O=c1onc2n1-c1cc(Br)ccc1OC2`, the Potency result in experiment [1], in experiment [2], in experiment [3], in experiment [4] and in experiment [5] was “inactive” each time.
For the compound `CCCCCCCC/C=C\CCCCCCCC(=O)NCCO`, the Potency entry in experiment [1], in experiment [2], in experiment [3], in experiment [4] and in experiment [5] was “inactive” each time.
In the case of `CCN(CC)CCNC(=O)c1ccc(NS(C)(=O)=O)cc1`, the Potency result in experiment [1], in experiment [2], in experiment [3], in experiment [4] and in experiment [5] was “inactive” each time.
Turning to `O=c1[nH]c2ccccc2c2ccccc12`, the Potency entry in experiment [1], in experiment [2], in experiment [3], in experiment [6] and in experiment [5] was “inactive” throughout.
For `O=C1NC(=O)/C(=C/c2ccc3nccnc3c2)S1`, the Potency result in experiment [1], in experiment [2], in experiment [3], in experiment [4] and in experiment [5] was “inactive” in each case.
As for `Nc1ncnc2c1ncn2C1CCCC1`, the Potency entry in experiment [1], in experiment [2], in experiment [3], in experiment [6] and in experiment [5] was “inactive” each time.
For the compound `N#C/C(=C\c1ccc(O)c(O)c1)C(=O)NCCCNC(=O)/C(C#N)=C/c1ccc(O)c(O)c1`, the Potency result in experiment [1], in experiment [2], in experiment [3], in experiment [6] and in experiment [5] was “inactive” in each case.
In the case of `CN(C)c1nc(N)c(C(=O)N=C(N)N)nc1Cl`, the Potency entry in experiment [1], in experiment [2], in experiment [3], in experiment [4] and in experiment [5] was “inactive” each time.
In the case of `Nc1ccc(CCNc2ncnc3c2ncn3C2OC(CO)C(O)C2O)cc1` (stereo not drawn), the Potency result in experiment [1], in experiment [2], in experiment [3] and in experiment [4] was “inactive” in each case. The Potency in experiment [5] is 12.3 µM (active).
Take `N[C@H](C(=O)O)c1cc(O)cc(O)c1`: the Potency entry in experiment [1], in experiment [2], in experiment [3], in experiment [4] and in experiment [5] was “inactive” each time.
Turning to `O=C(O)C1=CC(=C(c2ccc(O)c(C(=O)O)c2)c2ccc(O)c(C(=O)O)c2)C=CC1=O`, the Potency entry in experiment [1], in experiment [2], in experiment [3], in experiment [4] and in experiment [5] was “inactive” throughout.
For `CCc1cncnc1N1CCN(Cc2nc3ccc(C(F)(F)F)cc3[nH]2)CC1`, the Potency entry in experiment [1], in experiment [3], in experiment [4] and in experiment [5] was “inactive” each time. Moreover, the Potency in experiment [2] is 6.94 µM (active).
Take `CCCC(=O)c1cc(O)c(O)cc1O`: the Potency entry in experiment [1], in experiment [2], in experiment [3], in experiment [6] and in experiment [5] was “inactive” throughout. Moreover, the Potency in experiment [7] is 43.3 µM (active); in experiment [8], 31.7 µM (active).
With `CCCCCCCCCC[Si](C)(C)CCC(=O)NC(Cc1ccc(C)cc1)c1ccccc1` (stereo not drawn), the Potency result in experiment [1], in experiment [2], in experiment [3], in experiment [6] and in experiment [5] was “inactive” each time.
As for `O=C(O)C1=CCNCC1`, the Potency result in experiment [1], in experiment [2], in experiment [3], in experiment [4] and in experiment [5] was “inactive” each time.
As to `NC[C@H]1O[C@@H](n2cnc3c(N)ncnc32)[C@H](O)[C@@H]1O`, the Potency entry in experiment [1], in experiment [2], in experiment [3], in experiment [4] and in experiment [5] was “inactive” throughout.
Take `Oc1cc(O)cc(/C=C/c2ccc(O)c(O)c2)c1`: the Potency result in experiment [1], in experiment [2] and in experiment [4] was “inactive” throughout. For the same compound, the Potency in experiment [3] is 8.41 µM (active); in experiment [5], 18.1 µM (active).
On to `NOCC(=O)O`, for which the Potency entry in experiment [1], in experiment [2], in experiment [3], in experiment [4] and in experiment [5] was “inactive” throughout.
For the compound `CC[C@H](NC(=O)c1c(C)c(-c2ccccc2)nc2ccccc12)c1ccccc1`, the Potency result in experiment [1], in experiment [3], in experiment [4] and in experiment [5] was “inactive” each time. The Potency in experiment [2] was 22 µM (active).
Regarding `Nc1nc2[nH]c(=O)cnc2c(=O)[nH]1`, the Potency result in experiment [1], in experiment [2], in experiment [3], in experiment [6] and in experiment [5] was “inactive” each time.
In the case of `COC(=O)[C@H]1[C@H]2C[C@H]3c4[nH]c5ccccc5c4CCN3C[C@H]2CC[C@@H]1O`, the Potency result in experiment [1], in experiment [2], in experiment [3], in experiment [4] and in experiment [5] was “inactive” each time.
In the case of `Brc1cc2c(cc1[C@H]1Nc3ccccc3[C@H]3C=CC[C@H]31)OCO2`, the Potency entry in experiment [1], in experiment [2], in experiment [3], in experiment [6] and in experiment [5] was “inactive” each time.
On to `Brc1ccc([C@H]2CN3CCSC3=N2)cc1`, for which the Potency entry in experiment [1], in experiment [2], in experiment [3], in experiment [4] and in experiment [5] was “inactive” each time.
Consider `Clc1ccc2c(N3CCN(CCCN4CCN(c5ccnc6cc(Cl)ccc56)CC4)CC3)ccnc2c1`, for which the Potency result in experiment [1], in experiment [2], in experiment [3], in experiment [4] and in experiment [5] was “inactive” each time.
Regarding `CC(C)(NS(=O)(=O)c1ccc(Oc2ccc(F)cc2)cc1)C(=O)NO`, the Potency result in experiment [1], in experiment [3], in experiment [4] and in experiment [5] was “inactive” throughout. Besides, the Potency in experiment [2] was 2.46 µM (active).
On to `CO[C@H]1O[C@@H]2O[C@]3(C)CC[C@@H]4[C@@H](C)CC[C@H]([C@H]1C)[C@]24OO3`, for which the Potency entry in experiment [1], in experiment [3] and in experiment [5] was “inactive” in each case. Also, in experiment [2], the Potency was 0.531 µM (active).
With `COc1cc(/C=C(\C#N)C(=O)c2ccc(O)c(O)c2)cc(I)c1O`, the Potency entry in experiment [1], in experiment [2], in experiment [6], in experiment [4] and in experiment [5] was “inactive” throughout.
On to `CSc1ccccc1N1CCN(CCCCCC(=O)NC2CCCc3ccccc32)CC1` (stereo not drawn), for which the Potency in experiment [1] was 10.2 µM (active); in experiment [2] it was 16.2 µM (active). Also, the Potency result in experiment [3] and in experiment [5] was “inactive” throughout.
Turning to `Cn1c(=O)c2[nH]c(-c3ccccc3)nc2n(C)c1=O`, the Potency entry in experiment [1], in experiment [2], in experiment [6] and in experiment [4] was “inactive” each time.
Consider `O=c1cc(-c2ccccc2F)[nH]c2cc3c(cc12)OCO3`, for which the Potency entry in experiment [1], in experiment [2], in experiment [6] and in experiment [4] was “inactive” each time.
